According to the supplement of paper PMC12645437, “Orthogonal IMiD-Degron Pairs Induce Selective Protein Degradation in Cells” (ACS Chemical Biology, 2025):
Over roughly 8,300 sequences, “log2 fold change of degron read counts, EGFP-low vs EGFP+ sorted cells (limma voom), compound-induced degradation” has its median near -1.1; the highest 2% begin near 3.2. The full list was thinned out, with the highest values kept by preference.

T1: CRBN, Q96SW2
T1 chain: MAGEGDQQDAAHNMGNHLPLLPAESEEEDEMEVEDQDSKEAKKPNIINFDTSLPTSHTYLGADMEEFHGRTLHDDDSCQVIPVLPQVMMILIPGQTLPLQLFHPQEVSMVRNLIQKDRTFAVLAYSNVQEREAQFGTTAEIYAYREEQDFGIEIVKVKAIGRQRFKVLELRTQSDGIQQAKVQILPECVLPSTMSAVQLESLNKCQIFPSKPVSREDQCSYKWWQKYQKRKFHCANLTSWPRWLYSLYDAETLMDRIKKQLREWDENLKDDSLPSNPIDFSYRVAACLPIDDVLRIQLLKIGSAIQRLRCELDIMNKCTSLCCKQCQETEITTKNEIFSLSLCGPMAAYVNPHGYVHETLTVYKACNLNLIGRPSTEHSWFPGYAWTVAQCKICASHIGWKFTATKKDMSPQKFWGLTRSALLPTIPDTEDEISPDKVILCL

B1: 46F_47Q_49P_50Q_52G_53A_54M_55F_67L_, Q9UKT9 (peptide)
chain: FQCPQCGAMFTQKGNLLRHIKL
B2: 46L_47C_49N_50Q_52G_53F_54M_55C_67L_, Q9UKT9 (peptide)
chain: LCCNQCGFMCTQKGNLLRHIKL
B3: 46F_47V_49D_50V_52G_53A_54V_55F_67L_, Q9UKT9 (peptide)
chain: FVCDVCGAVFTQKGNLLRHIKL
B4: 46F_47Q_49N_50Q_52G_53A_54Y_55F_67L_, Q9UKT9 (peptide)
chain: FQCNQCGAYFTQKGNLLRHIKL
B5: 46F_47T_49P_50Q_52G_53A_54Q_55F_67L_, Q9UKT9 (peptide)
chain: FTCPQCGAQFTQKGNLLRHIKL
B6: 46L_47E_49P_50I_52G_53F_54G_55C_67L_, Q9UKT9 (peptide)
chain: LECPICGFGCTQKGNLLRHIKL
B7: 46F_47N_49N_50Q_52G_53H_54V_55F_67L_, Q9UKT9 (peptide)
chain: FNCNQCGHVFTQKGNLLRHIKL
B8: 46F_47E_49P_50I_52G_53H_54P_55F_67L_, Q9UKT9 (peptide)
chain: FECPICGHPFTQKGNLLRHIKL
B9: 46F_47F_49P_50I_52G_53H_54G_55F_67L_, Q9UKT9 (peptide)
chain: FFCPICGHGFTQKGNLLRHIKL
B10: 46F_47H_49E_50I_52G_53A_54F_55F_67L_, Q9UKT9 (peptide)
chain: FHCEICGAFFTQKGNLLRHIKL
B11: 46F_47H_49E_50I_52G_53A_54P_55F_67L_, Q9UKT9 (peptide)
chain: FHCEICGAPFTQKGNLLRHIKL
B12: 46F_47D_49E_50I_52G_53A_54P_55F_67L_, Q9UKT9 (peptide)
chain: FDCEICGAPFTQKGNLLRHIKL
B13: 46F_47T_49E_50I_52G_53A_54P_55F_67L_, Q9UKT9 (peptide)
chain: FTCEICGAPFTQKGNLLRHIKL
B14: 46F_47R_49E_50I_52G_53A_54P_55F_67L_, Q9UKT9 (peptide)
chain: FRCEICGAPFTQKGNLLRHIKL
B15: 46F_47H_49E_50I_52G_53A_54D_55F_67L_, Q9UKT9 (peptide)
chain: FHCEICGADFTQKGNLLRHIKL
B16: 46F_47L_49E_50I_52G_53A_54P_55F_67L_, Q9UKT9 (peptide)
chain: FLCEICGAPFTQKGNLLRHIKL
B17: 46F_47A_49E_50I_52G_53A_54P_55F_67L_, Q9UKT9 (peptide)
chain: FACEICGAPFTQKGNLLRHIKL
B18: 46F_47E_49E_50I_52G_53A_54P_55F_67L_, Q9UKT9 (peptide)
chain: FECEICGAPFTQKGNLLRHIKL
B19: 46F_47L_49E_50Q_52G_53A_54M_55F_67L_, Q9UKT9 (peptide)
chain: FLCEQCGAMFTQKGNLLRHIKL
B20: 46F_47E_49D_50I_52G_53A_54I_55F_67L_, Q9UKT9 (peptide)
chain: FECDICGAIFTQKGNLLRHIKL
B21: 46F_47Q_49N_50Q_52G_53A_54F_55F_67L_, Q9UKT9 (peptide)
chain: FQCNQCGAFFTQKGNLLRHIKL
B22: 46F_47I_49E_50Q_52G_53A_54N_55F_67L_, Q9UKT9 (peptide)
chain: FICEQCGANFTQKGNLLRHIKL
B23: 46F_47R_49N_50I_52G_53A_54S_55F_67L_, Q9UKT9 (peptide)
chain: FRCNICGASFTQKGNLLRHIKL
B24: 46F_47C_49D_50I_52G_53A_54R_55F_67L_, Q9UKT9 (peptide)
chain: FCCDICGARFTQKGNLLRHIKL
B25: 46F_47D_49D_50I_52G_53A_54R_55F_67L_, Q9UKT9 (peptide)
chain: FDCDICGARFTQKGNLLRHIKL
B26: 46F_47Q_49D_50I_52G_53A_54R_55F_67L_, Q9UKT9 (peptide)
chain: FQCDICGARFTQKGNLLRHIKL
B27: 46F_47W_49D_50I_52G_53A_54R_55F_67L_, Q9UKT9 (peptide)
chain: FWCDICGARFTQKGNLLRHIKL
B28: 46F_47G_49D_50I_52G_53A_54R_55F_67L_, Q9UKT9 (peptide)
chain: FGCDICGARFTQKGNLLRHIKL
B29: 46F_47R_49D_50I_52G_53A_54R_55F_67L_, Q9UKT9 (peptide)
chain: FRCDICGARFTQKGNLLRHIKL
B30: 46F_47T_49D_50I_52G_53A_54R_55F_67L_, Q9UKT9 (peptide)
chain: FTCDICGARFTQKGNLLRHIKL
B31: 46F_47L_49D_50I_52G_53A_54R_55F_67L_, Q9UKT9 (peptide)
chain: FLCDICGARFTQKGNLLRHIKL
B32: 46F_47Y_49D_50I_52G_53A_54R_55F_67L_, Q9UKT9 (peptide)
chain: FYCDICGARFTQKGNLLRHIKL
B33: 46F_47F_49D_50I_52G_53A_54R_55F_67L_, Q9UKT9 (peptide)
chain: FFCDICGARFTQKGNLLRHIKL
B34: 46F_47A_49D_50I_52G_53A_54R_55F_67L_, Q9UKT9 (peptide)
chain: FACDICGARFTQKGNLLRHIKL
B35: 46F_47V_49D_50I_52G_53A_54R_55F_67L_, Q9UKT9 (peptide)
chain: FVCDICGARFTQKGNLLRHIKL

Molecular target: T1, CRBN, Q96SW2
Assay: log2 fold change of degron read counts, EGFP-low vs EGFP+ sorted cells (limma voom), compound-induced degradation; higher = more compound-induced degradation of the degron-EGFP fusion; degrons are variants of IKZF1/3 zinc finger 2; compound dose not given here
Settings: Jurkat, 18 h
[1] = compound: compound 19 (5-tert-butyl-thalidomide)
[2] = compound: compound 22 (5-morpholino-thalidomide)
[3] = compound: compound 33 (diphenyl IMiD analogue)
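Note: pooled lentiviral library of zinc finger degron-EGFP fusions in mCherry-positive Jurkat cells, FACS-sorted after compound exposure, with degron abundance counted by next-generation sequencing.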

Sequence | log2 fold change of degron read counts [1] | log2 fold change of degron read counts [2] | log2 fold change of degron read counts [3] | log2 fold change of degron read counts (compound: thalidomide)
B1 | -1.88 | -0.122 | 0.828 | 2.53
B2 | -1.73 | -2.27 | -1.57 | -1.43
B3 | -2.2 | -1.22 | 0.29 | -0.895
B4 | -2.89 | -2.26 | -1.84 | -0.227
B5 | -2.03 | 0.309 | 1.83 | 1.07
B6 | 0.698 | -0.66 | 1.1 | 2.27
B7 | -2.33 | -2.54 | -2.77 | -2.34
B8 | -2.51 | -2.54 | -0.989 | -0.173
B9 | -1.02 | -1.29 | -0.968 | -1.48
B10 | 0.885 | -0.276 | 0.198 | -1.2
B11 | 4 | 3.46 | 2.38 | 1.9
B12 | 2.21 | 0.891 | -0.242 | 0.789
B13 | 2.99 | 3.21 | 2.47 | 3.17
B14 | 3.62 | 3.98 | 3.31 | 3.58
B15 | -1.38 | -3.23 | -1.06 | -2.34
B16 | 2.96 | 2.82 | 2.69 | 3.17
B17 | 3.6 | 2.51 | 0.463 | 1.72
B18 | 2.7 | -0.51 | 1.41 | 2.07

Sequence | log2 fold change of degron read counts [1] | log2 fold change of degron read counts [2] | log2 fold change of degron read counts [3] | log2 fold change of degron read counts (compound: thalidomide)
B19 | -2.2 | -2.48 | -0.823 | -1.31
B20 | -1.92 | -1.75 | -0.965 | 0.171
B21 | -2.56 | -2.44 | -1.62 | -1.28
B22 | -2.09 | -0.316 | 0.362 | 0.322
B23 | 0.331 | 0.291 | 0.894 | 0.839
B24 | 2.34 | 2.23 | 0.356 | 1.57
B25 | 1.85 | 0.0154 | -1.13 | -0.0241
B26 | -1.01 | 1.3 | 0.0735 | 3.03
B27 | 3.15 | 3.82 | 0.741 | 0.265
B28 | 2.15 | 0.817 | -1.24 | 0.195
B29 | -1.84 | -2.03 | -1.21 | -0.575
B30 | 1.44 | 2.55 | 0.655 | 1.76
B31 | -0.594 | -2.06 | -0.802 | 0.425
B32 | 3.31 | 3.35 | 0.716 | -0.312
B33 | 3.58 | 3.35 | 0.994 | 0.0481
B34 | 3.46 | 1.91 | -1.69 | -0.979
B35 | 0.23 | 1.75 | -0.304 | 1.47
